Data from PubChem BioAssay (NCATS).
Inconclusive results are not listed. Calls of active or inactive are those of the source. Unless noted, the call rests on the fitted dose curve; in most records, active means well fitted curve in the direction sought with a large enough effect; inconclusive means small, poorly fitted or top-dose-only effect, or another doubt; inactive means no such curve, though single readings can be large; an effect the other way counts as inactive or inconclusive.

Columns and labels:
[1] = qHTS assay for measurement of the activity of small molecule inhibitors on Zika virus induced Caspase-3 activity in human iPSC derived neural progenitor cells (hNPCs) (AID 1224857); further: nearly all actives have a fitted effect of over 65% in size
Summary of the method: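 Quantitative HTS format: human iPSC neural progenitors, 1 h compound pretreatment, ZIKV 2 FFU/cell for 6 h at 37 C. Percent inhibition derived from luminescent caspase-3/7 signal between uninfected and infected controls.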

[2] = qHTS assay for measurement of the activity of small molecule inhibitors on Zika virus induced Caspase-3 activity in human astrocytoma cells (AID 1224859)
Summary of the method: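 Readout is luminescence from Caspase-Glo 3/7 added after a 6 h ZIKV infection (2 FFU/cell) of compound-pretreated (1 h) SNB-19 cells; data expressed as % inhibition versus uninfected and infected wells.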

[3] = qHTS assay to identify small molecule inhibitors of chordoma cells - UCH-2 (AID 1259356)
[4] = NS1 protein of Zika virus - qHTS assay to identify small molecule inhibitors in human HEK 293 cells (AID 1347053); further: nearly all actives have a fitted effect of over 55% in size
Summary of the method: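 HEK 293; 20 h pre-culture, 37 C/5% CO2; cpd 1 h pre-infection; ZIKV MR766, MOI = 0.5, 24 h, 37 C; TR-FRET NS1 readout (two anti-NS1 Abs); norm. to no-virus vs infected.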

[5] = qHTS profiling of the MIPE4 collection as inhibitors of Plasmodium falciparum (DD2) proliferation (AID 743345; call rule not given here); settings: P. falciparum Dd2 in erythrocytes, SYBR Green DNA, 72 h; at 28.5 µM (top of the series) unless noted
Summary of the method: (§1)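 Erythrocytes infected with P. falciparum (0.3% parasitemia, 2.5% hematocrit) incubated with compounds 72 h at 37 C, 5% CO2. Lysis with saponin/Triton buffer containing SYBR Green I, overnight at room temperature in the dark; DNA fluorescence (485/535 nm) normalised to 0.29 uM artemisinin and DMSO.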

[6] = qHTS profiling of the MIPE4 collection as inhibitors of Plasmodium falciparum (DD2) proliferation (Rep 2) (AID 743346; call rule not given here); settings: P. falciparum Dd2 in erythrocytes, SYBR Green DNA, 72 h; at 28.5 µM (top of the series) unless noted
Summary of the method: as §1

[7] = qHTS profiling of the MIPE4 collection as inhibitors of Plasmodium falciparum (HB3) proliferation (AID 743347; call rule not given here); settings: P. falciparum HB3 in erythrocytes, SYBR Green DNA, 72 h; at 28.5 µM (top of the series) unless noted
Summary of the method: as §1

[8] = Identifying Small Molecule Inhibitors of Pancreatic Cancer Stem Cells (SN12C, Adherent) (AID 1259358); settings: viability/growth inhibition;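 further: potency means the concentration at half of the fitted maximal effect; cell survival measured after 48 h of compound exposure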
Summary of the method: (§2)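 Viability is scored by CellTiter-Glo luminescence 48 h after dosing, expressed as percent activity against vehicle and no-cell references. Spheroid formats rely on cells cultured 14 days in stem cell media beforehand.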

[9] = Identifying Small Molecule Inhibitors of Pancreatic Cancer Stem Cells (SN12C, Spheroid) (AID 1259360); settings: SN12C spheroid viability; further: potency means the concentration at half of the fitted maximal effect
Summary of the method: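 Monolayer and spheroid cultures are compared. Spheroids form over 14 days in stem cell medium on hydrogel-coated low-attachment plates, then are exposed to compound for 48 h before CellTiter-Glo luminescence.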

[10] = Identifying Small Molecule Inhibitors of Pancreatic Cancer Stem Cells (A278, Adherent) (AID 1259361);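 further: viability read after 48 h compound exposure; nearly all actives have a fitted effect of over 35% in size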
Summary of the method: as §2

[11] = Identifying Small Molecule Inhibitors of Pancreatic Cancer Stem Cells (Panc1, Adherent) (AID 1259362); settings: viability; further: potency means the concentration at half of the fitted maximal effect
Summary of the method: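 Spheroids grown 14 days in stem cell media on hydrogel-coated nonadherent plates; 2D lines seeded directly. Compounds added after 4 h attachment, 48 h at 37C, 5% CO2; CellTiter-Glo luminescence normalized to DMSO (no inhibition) and no-cell wells (full inhibition).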

[12] = Natriuretic polypeptide receptor (hNpr1) antagonism - Pilot counterscreen GloSensor control cell line (AID 1347045; calls by dose curve)
Summary of the method: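 HEK293 cGMP GloSensor cells preloaded 2 h with 2% GloSensor reagent, then compound 30 min before baseline luminescence read. Stimulated with 50 uM sodium nitroprusside, 20 min at room temperature, then read again; counterscreen for Npr1 antagonism.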

[13] = target: Atrial natriuretic peptide receptor 1 (Homo sapiens) (UniProt P16066); assay: Natriuretic polypeptide receptor (hNpr1) antagonism - Pilot screen (AID 1347049; calls by dose curve;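 further: agonist-evoked cGMP luminescence read 20 min after hNppA addition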)
Summary of the method: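 HEK293 cells co-expressing hNpr1 and the GloSensor pGS-40F cGMP luciferase sensor were preloaded with 2% GloSensor reagent for 2 h. Compounds were added for 30 min at room temperature, then cells were stimulated with 0.1 nM hNppA for 20 min before luminescence readout.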

[14] = target: Tyrosine-protein phosphatase non-receptor type substrate 1 (Homo sapiens) + Leukocyte surface antigen CD47 (Homo sapiens) (UniProt P78324+Q08722); assay: CD47-SIRPalpha protein protein interaction - LANCE assay qHTS validation (AID 1347057; active means well fitted curve in the direction sought with a large enough effect in the signal ratio, with a control signal flat, not every such curve was filed as active; the % refers to the signal ratio)
Summary of the method: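 First, His-tagged CD47 and Eu-labelled anti-His antibody met the compound for 30 min; next, site-specifically biotinylated SIRPalpha was added for 30 min; finally streptavidin-APC was added before reading the TR-FRET ratio.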

[15] = P-glycoprotein substrates identified in KB-8-5-11 adenocarcinoma cell line, qHTS therapeutic library screen (AID 1346987); further: nearly all actives have a fitted effect of over 65% in size; further: potency means the concentration at half of the fitted maximal effect
Summary of the method: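 KB-8-5-11, a colchicine-selected P-gp-overexpressing KB-3-1 subline, was grown without colchicine for the assay. Cells were seeded at 500 cells/well, dosed in concentration-response and incubated 72 h at 37 degree C, 5% CO2. Viability was read by CellTiter-Glo luminescence.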

[16] = qHTS assay to identify small molecule inhibitors of chordoma cells - UCH-1 (AID 1259355); further: nearly all actives have a fitted effect of over 55% in size; further: potency means the concentration at half of the fitted maximal effect
Summary of the method: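 Luminescent ATP read-out (CellTiter-Glo, 30min at room temperature) measured viability of UCH-1 cells exposed for 48hr to test drugs at 15 concentrations, co-dosed with a five-agent combination of auranofin, camptothecin, doxorubicin, rubitecan and topotecan.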

[17] = target: Atrial natriuretic peptide receptor 2 (Homo sapiens) (UniProt P20594); assay: Natriuretic polypeptide receptor (hNpr2) antagonism - Pilot subtype selectivity assay (AID 1347050; calls by dose curve)
Summary of the method: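 cGMP-sensor HEK293/hNpr2 cells; 2% GloSensor reagent 2 h RT; compounds 30 min; baseline luminescence read; 1 nM hNppC agonist 20 min RT; final luminescence read by CCD camera. Antagonism = reduced post-agonist signal.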

[18] = P-glycoprotein substrates identified in KB-3-1 adenocarcinoma cell line, qHTS therapeutic library screen (AID 1346986); settings: KB-3-1 parental cells viability, CellTiter-Glo, 72 h; at 44.5 µM (top of the series); further: nearly all actives have a fitted effect of over 60% in size
Summary of the method: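 Resistance attributable to P-gp was assessed by comparing AC50 in KB-8-5-11 with parental KB-3-1 and by tariquidar reversal. Cells were exposed 72 h and viability read by CellTiter-Glo.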

[19] = Identifying Small Molecule Inhibitors of Pancreatic Cancer Stem Cells (Panc1, Spheroid) (AID 1259359); settings: Panc1 spheroid cancer stem cell viability;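 further: potency means the concentration at half of the fitted maximal effect; compound exposure lasted 48 h before reading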
Summary of the method: as §2

Chain of Atrial natriuretic peptide receptor 1 (Homo sapiens) (P16066 whole entry, looked up): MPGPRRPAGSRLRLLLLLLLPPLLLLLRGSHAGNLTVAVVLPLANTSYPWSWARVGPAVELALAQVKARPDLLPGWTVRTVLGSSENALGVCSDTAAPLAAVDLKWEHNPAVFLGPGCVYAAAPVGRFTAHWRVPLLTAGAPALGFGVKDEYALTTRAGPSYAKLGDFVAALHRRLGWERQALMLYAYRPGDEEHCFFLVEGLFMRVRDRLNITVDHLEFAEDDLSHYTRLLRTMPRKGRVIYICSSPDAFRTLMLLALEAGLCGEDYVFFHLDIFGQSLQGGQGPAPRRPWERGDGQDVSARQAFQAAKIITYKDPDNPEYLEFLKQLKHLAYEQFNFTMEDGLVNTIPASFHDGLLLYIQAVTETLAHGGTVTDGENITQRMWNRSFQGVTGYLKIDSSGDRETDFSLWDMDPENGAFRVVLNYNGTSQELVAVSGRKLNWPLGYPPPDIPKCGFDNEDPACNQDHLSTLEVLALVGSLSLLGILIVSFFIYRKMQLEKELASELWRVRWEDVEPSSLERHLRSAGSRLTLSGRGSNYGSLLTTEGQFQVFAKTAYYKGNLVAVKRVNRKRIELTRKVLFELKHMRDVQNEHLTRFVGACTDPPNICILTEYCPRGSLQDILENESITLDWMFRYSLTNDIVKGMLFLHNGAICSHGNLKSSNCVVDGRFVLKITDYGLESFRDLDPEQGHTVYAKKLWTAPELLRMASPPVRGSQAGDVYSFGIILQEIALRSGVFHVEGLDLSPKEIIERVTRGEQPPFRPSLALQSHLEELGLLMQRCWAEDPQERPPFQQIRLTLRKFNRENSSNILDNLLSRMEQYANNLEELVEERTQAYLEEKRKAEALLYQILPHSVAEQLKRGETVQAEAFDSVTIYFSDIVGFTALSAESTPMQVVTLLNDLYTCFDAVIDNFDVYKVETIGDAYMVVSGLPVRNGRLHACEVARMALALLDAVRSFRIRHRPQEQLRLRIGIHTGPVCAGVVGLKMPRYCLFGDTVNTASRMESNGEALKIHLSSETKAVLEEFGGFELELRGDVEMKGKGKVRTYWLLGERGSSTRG
Chain of Tyrosine-protein phosphatase non-receptor type substrate 1 (Homo sapiens) + Leukocyte surface antigen CD47 (Homo sapiens) (P78324 whole entry, looked up): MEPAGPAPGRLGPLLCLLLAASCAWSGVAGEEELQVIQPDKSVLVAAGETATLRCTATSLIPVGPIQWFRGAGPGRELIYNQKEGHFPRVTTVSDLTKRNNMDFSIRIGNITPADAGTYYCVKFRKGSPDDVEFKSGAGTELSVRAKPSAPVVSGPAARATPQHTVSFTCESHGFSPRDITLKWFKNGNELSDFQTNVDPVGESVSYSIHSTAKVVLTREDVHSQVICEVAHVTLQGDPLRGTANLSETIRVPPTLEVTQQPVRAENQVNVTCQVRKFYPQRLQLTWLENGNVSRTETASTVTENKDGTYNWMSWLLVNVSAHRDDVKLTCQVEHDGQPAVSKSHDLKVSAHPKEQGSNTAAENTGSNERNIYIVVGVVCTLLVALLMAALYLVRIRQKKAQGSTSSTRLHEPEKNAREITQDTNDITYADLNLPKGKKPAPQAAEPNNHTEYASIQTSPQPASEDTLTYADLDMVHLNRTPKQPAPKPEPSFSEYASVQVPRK
Chain of Tyrosine-protein phosphatase non-receptor type substrate 1 (Homo sapiens) + Leukocyte surface antigen CD47 (Homo sapiens) (Q08722 whole entry, looked up): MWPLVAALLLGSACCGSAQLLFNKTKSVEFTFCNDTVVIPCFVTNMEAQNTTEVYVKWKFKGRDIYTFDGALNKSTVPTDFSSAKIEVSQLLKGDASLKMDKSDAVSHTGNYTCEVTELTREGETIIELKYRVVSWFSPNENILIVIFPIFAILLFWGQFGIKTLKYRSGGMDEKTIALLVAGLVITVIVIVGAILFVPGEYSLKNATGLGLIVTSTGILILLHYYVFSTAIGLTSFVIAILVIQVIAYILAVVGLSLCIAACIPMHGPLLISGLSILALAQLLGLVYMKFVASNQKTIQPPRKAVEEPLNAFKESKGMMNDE
Chain of Atrial natriuretic peptide receptor 2 (Homo sapiens) (P20594 whole entry, looked up): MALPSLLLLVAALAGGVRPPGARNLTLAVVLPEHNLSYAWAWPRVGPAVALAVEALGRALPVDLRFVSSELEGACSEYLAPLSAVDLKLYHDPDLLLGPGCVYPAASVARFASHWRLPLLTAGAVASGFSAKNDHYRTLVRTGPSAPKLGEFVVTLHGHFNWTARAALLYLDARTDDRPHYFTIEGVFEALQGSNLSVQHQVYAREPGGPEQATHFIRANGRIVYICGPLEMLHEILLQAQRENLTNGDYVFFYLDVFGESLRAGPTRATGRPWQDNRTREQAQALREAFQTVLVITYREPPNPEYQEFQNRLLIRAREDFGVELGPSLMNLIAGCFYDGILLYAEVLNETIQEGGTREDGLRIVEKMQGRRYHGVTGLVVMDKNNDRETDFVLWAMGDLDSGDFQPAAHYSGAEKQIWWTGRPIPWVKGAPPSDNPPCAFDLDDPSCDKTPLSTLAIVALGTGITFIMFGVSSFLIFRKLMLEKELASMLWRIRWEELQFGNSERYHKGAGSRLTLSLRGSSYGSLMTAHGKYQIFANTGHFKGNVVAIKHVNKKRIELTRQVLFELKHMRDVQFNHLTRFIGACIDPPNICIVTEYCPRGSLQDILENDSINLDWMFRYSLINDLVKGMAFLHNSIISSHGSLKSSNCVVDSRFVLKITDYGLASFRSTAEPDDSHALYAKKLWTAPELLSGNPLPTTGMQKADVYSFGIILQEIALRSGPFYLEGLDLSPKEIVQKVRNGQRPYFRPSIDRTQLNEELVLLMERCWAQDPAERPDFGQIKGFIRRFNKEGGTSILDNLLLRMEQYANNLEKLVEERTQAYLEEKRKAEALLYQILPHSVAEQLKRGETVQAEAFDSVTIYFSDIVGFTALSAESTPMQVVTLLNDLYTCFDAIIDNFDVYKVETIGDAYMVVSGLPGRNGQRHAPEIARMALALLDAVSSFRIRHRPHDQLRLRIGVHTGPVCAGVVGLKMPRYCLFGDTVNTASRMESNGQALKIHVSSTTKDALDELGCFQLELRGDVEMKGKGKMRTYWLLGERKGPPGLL

NC(=O)C(=O)N/N=C/c1ccc([N+](=O)[O-])o1
inactive: outcome [1] | outcome [2] | Potency [3] | Potency [4]

CC(C)(CO)[C@@H](O)C(=O)NCCCO
inactive: outcome [1] | outcome [2] | Potency [3] | Potency [4]

COc1cc2c(cc1O)CC[C@@H]1[C@@H]2CC[C@]2(C)[C@@H](O)CC[C@@H]12
inactive: outcome [1] | outcome [2] | outcome [12] | outcome [13] | Potency [4] | outcome [14]
active: Potency [8] 2.35 µM | Potency [9] 5.9 µM | IC50 (viability decrease) [10] 0.935 µM | Potency [11] 1.05 µM
96.4%: parasite growth remaining, % of DMSO control (lower = more inhibition) [5]
83.5%: growth, % of control [7]
130%: parasite growth, % of control (lower = inhibition) [6]

Cc1onc(-c2c(Cl)cccc2Cl)c1C(=O)N[C@@H]1C(=O)N2[C@@H]1SC(C)(C)[C@@H]2C(=O)O
inactive: outcome [1] | outcome [2] | Potency [15] | Potency [4]

COc1c(C)c2c(c(O)c1C/C=C(\C)CCC(=O)O)C(=O)OC2
inactive: outcome [1] | outcome [2] | Potency [3] | Potency [4]

NC[C@H]1O[C@H](O[C@H]2[C@H](O)[C@@H](O[C@H]3O[C@H](CO)[C@@H](O)[C@H](N)[C@H]3O)[C@H](N)C[C@@H]2N)[C@H](N)[C@@H](O)[C@@H]1O
inactive: outcome [1] | outcome [2] | Potency [15] | Potency [4]

CCOc1ccc(Cc2nccc3cc(OCC)c(OCC)cc23)cc1OCC
inactive: outcome [1] | outcome [2] | Potency [3] | Potency [4]

CNC(=O)CN(CCN(CCN(CC(=O)[O-])CC(=O)NC)CC(=O)[O-])CC(=O)[O-].O.[Gd+3]
inactive: outcome [1] | outcome [2] | Potency [15] | Potency [4]

CC(CCc1ccccc1)NCC(O)c1ccc(O)c(C(N)=O)c1 (centres undefined)
inactive: outcome [2] | Potency [16] | Potency [3] | outcome [13] | outcome [17] | Potency [4] | outcome [14]

Nc1ccc(C(=O)Nc2ccccc2N)cc1
inactive: outcome [2] | Potency [3] | Potency [4]
active: Potency [15] 16.4 µM

CC(=O)O[C@]1(C(C)=O)CC[C@H]2[C@@H]3C[C@H](C)C4=CC(=O)CC[C@]4(C)[C@H]3CC[C@@]21C
inactive: outcome [2] | Potency [3] | outcome [18] | Potency [4]
active: Potency [15] 10.3 µM

CCN(CC)CCOC(=O)C(c1ccccc1)C1CCCCC1 (centres undefined)
inactive: outcome [2] | Potency [16] | Potency [3] | Potency [15] | Potency [4]

O=c1[nH]c(=O)n([C@H]2C[C@H](O)[C@@H](CO)O2)cc1C(F)(F)F
inactive: outcome [2] | Potency [16] | Potency [3] | Potency [4]

CC(C)(C)CC(C)(C)c1ccc(O)c(Cc2ccc(Cl)cc2Cl)c1
inactive: outcome [2] | Potency [3] | Potency [4]
active: Potency [15] 23.1 µM

CC(=O)OCC(=O)[C@@]1(O)[C@H](C)C[C@H]2[C@@H]3CCC4=CC(=O)C=C[C@]4(C)[C@@]3(F)[C@@H](O)C[C@@]21C
inactive: outcome [2] | Potency [3] | outcome [18] | Potency [15] | Potency [4]

O=C(O)CNC(=O)c1ccccc1
inactive: outcome [2] | Potency [3] | Potency [15] | Potency [4]

CC1=C(C(=O)OC(C)C)C(c2cccc([N+](=O)[O-])c2)C(C(=O)OC2CN(C(c3ccccc3)c3ccccc3)C2)=C(N)N1 (centres undefined)
24.4%: parasite growth, % of control (lower = inhibition) [6]
7.73%: parasite growth remaining, % of DMSO control (lower = more inhibition) [5]
9.79%: growth, % of control [7]
inactive: outcome [2] | Potency [16] | Potency [3]

Nc1ccc(C(=O)O)cc1
inactive: outcome [2] | Potency [16] | Potency [3] | Potency [4]

CN=C(NC#N)NCCSCc1csc(N=C(N)N)n1
inactive: outcome [2] | Potency [16] | Potency [3] | Potency [15] | Potency [4]

COc1cccc2c1C(=O)c1c(O)c3c(c(O)c1C2=O)C[C@@](O)(C(=O)CO)C[C@@H]3O[C@H]1C[C@H](N)[C@H](O)[C@H](C)O1
inactive: outcome [2] | Potency [3] | Potency [15]
active: Potency [8] 3.32 µM | Potency [19] 5.9 µM | Potency [9] 18.7 µM | IC50 (viability decrease) [10] 0.418 µM

COc1cc(NS(C)(=O)=O)ccc1Nc1c2ccccc2nc2ccccc12
active: Potency [16] 28.2 µM
inactive: outcome [2] | outcome [13] | outcome [17]

Nc1nc2ncc(CNc3ccc(C(=O)N[C@@H](CCC(=O)O)C(=O)O)cc3)nc2c(=O)[nH]1
inactive: outcome [2] | Potency [16] | Potency [3] | Potency [4]

COc1cc2c(cc1OC)[C@@H]1CC(=O)[C@@H](CC(C)C)CN1CC2
inactive: outcome [2] | Potency [3] | Potency [4]

O=C(Nc1ccc(Oc2ccc(Cl)cc2)c(Cl)c1)c1cc(I)cc(I)c1O
inactive: outcome [2] | Potency [16] | Potency [3] | Potency [4]

CC(C)=CCC1C(=O)N(c2ccccc2)N(c2ccccc2)C1=O
inactive: outcome [2] | Potency [3] | Potency [4]

COC1=CC(=O)C[C@@H](C)[C@]12Oc1c(Cl)c(OC)cc(OC)c1C2=O
inactive: outcome [2] | Potency [16] | Potency [3] | Potency [4]

CC1(C)O[C@@H]2C[C@H]3[C@@H]4C[C@H](F)C5=CC(=O)C=C[C@]5(C)[C@H]4[C@@H](O)C[C@]3(C)[C@]2(C(=O)CO)O1
inactive: outcome [2] | Potency [3] | Potency [15] | Potency [4]

CCOC(=O)COc1ccc2c(C)c(CCN(CC)CC)c(=O)oc2c1Cl
inactive: outcome [2] | Potency [16] | Potency [15] | Potency [4]

C[C@]12CCC(=O)C=C1CC[C@H]1[C@@H]3CC[C@](O)(C(=O)CO)[C@@]3(C)C[C@H](O)[C@@]12F
inactive: outcome [2] | Potency [3] | Potency [15] | Potency [4]

CN1[C@@H]2CC[C@H]1CC(OC(=O)c1c[nH]c3ccccc13)C2 (some centres undefined)
inactive: outcome [2] | Potency [3] | Potency [15] | Potency [4]

O=C(O)CCCCC(=O)O
inactive: outcome [2] | Potency [16] | Potency [3] | Potency [15] | Potency [4]
